Shown are actives, neighbours in structure and some others; about 22% of the full set was active somewhere.
CYP2C19 inhib – blocks human cytochrome P450 2C19; P33261; CYP2C19 Supersomes, luciferin-H EGE luminescence, 30 min; inhibition, % at 5 µM; actives 21% (n = 96,000); AID 778;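 active means CYP2C19 inhibition above a set limit at 5 µM in the primary screen, cut at about 50% in these data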
Measles CPE – protection of cells from measles virus. protection (pct of control), % at 4 µM. Measles virus-infected cells, CPE protection, absorbance. actives 1.5% (n = 140,000); in the data active means protection mostly above about 24%, no sharp cut-off; inactive means mostly below about 26%
CYP2C19 act – activators of human cytochrome P450 2C19. recombinant CYP2C19, luciferin-H EGE luminescence; hits give high values; 0 = fully inhibited enzyme, 1 = untreated enzyme. P33261. AID 1025. activation factor at 5 µM. 96,000 tested, under 10 active;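 active means activation factor of at least 2 at 5 µM in the primary screen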
CYP2C9 act – increases human cytochrome P450 2C9 activity. activation factor at 5 µM. recombinant CYP2C9, luciferin-H conversion, luminescence; hits give high values; factor 1 = untreated enzyme, 0 = blocked. AID 1024. P11712. actives 1.4% (n = 96,000);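 active means activation factor of 2 or more for CYP2C9 at a 5 µM dose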
Target sequence (P11712 whole entry, looked up): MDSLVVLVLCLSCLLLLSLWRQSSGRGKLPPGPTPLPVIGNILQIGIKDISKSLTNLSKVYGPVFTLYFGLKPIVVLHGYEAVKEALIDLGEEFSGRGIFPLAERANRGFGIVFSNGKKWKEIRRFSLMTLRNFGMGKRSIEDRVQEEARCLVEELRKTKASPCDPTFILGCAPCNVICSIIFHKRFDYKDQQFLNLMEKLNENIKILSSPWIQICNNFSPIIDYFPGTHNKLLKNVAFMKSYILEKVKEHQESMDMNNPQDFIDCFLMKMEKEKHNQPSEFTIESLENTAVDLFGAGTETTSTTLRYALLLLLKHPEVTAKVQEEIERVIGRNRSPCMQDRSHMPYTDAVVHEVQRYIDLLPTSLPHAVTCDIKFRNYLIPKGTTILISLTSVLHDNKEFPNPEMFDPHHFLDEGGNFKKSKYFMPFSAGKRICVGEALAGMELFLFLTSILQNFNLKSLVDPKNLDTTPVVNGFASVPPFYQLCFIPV
CYP2C9 inhib – inhibitors of human CYP2C9; CYP2C9 Supersomes, luciferin-H conversion, luminescence; actives 20% (n = 96,000); AID 777; inhibition, % at 5 µM;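 active means blocking of liver enzyme CYP2C9 beyond about 50% at 5 µM, limit read from the data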
Each line names hits and unclear results; the compound was inactive in the other large screens.

CCOC(=O)C(NS(=O)(=O)c1ccc(Br)cc1)C(C)C (centres undefined)	CYP2C19 inhib 89
CCOC(=O)c1c(-c2ccco2)csc1N	none
CCCc1nnc(NC(=O)C2CCCO2)s1 (centres undefined)	none
O=C(CCCCCn1c(=S)[nH]c2cc3c(cc2c1=O)OCO3)N1CCN(C2CCCCC2)CC1	CYP2C9 inhib 80.9
COn1c(SCc2ccc(C)cc2C)nc2ccccc2c1=O	CYP2C19 inhib 73, CYP2C9 inhib 93
C=CCOc1c(Cl)cc(CNc2ccc(C)c(Cl)c2)cc1OC	CYP2C9 inhib 57
COc1ccc(OC)c(NC(=O)COc2ccc(S(=O)(=O)NC(C)C)cc2)c1	none
CCN(C(C)=O)N(CC)c1nc(Cl)nc(NC(C)C)n1	none (no result: CYP2C19 inhib, CYP2C19 act, CYP2C9 act, CYP2C9 inhib)
CC(=O)NCCCNc1ccc([N+](=O)[O-])cc1	none (no result: CYP2C19 inhib, CYP2C19 act, CYP2C9 act, CYP2C9 inhib)
COCCOC(=O)c1c(C)oc2ccc(NS(=O)(=O)c3ccccc3)cc12	CYP2C19 inhib 63, CYP2C9 inhib 65
CN1CCc2ccccc2CC1=O	none (no result: CYP2C19 inhib, CYP2C19 act, CYP2C9 act, CYP2C9 inhib)
COc1ccc(NC(=O)C2CCCCN2S(=O)(=O)c2ccc(F)cc2)cc1 (centres undefined)	CYP2C19 inhib 68.4
O=C(Cn1ncn2c(cc3ccccc32)c1=O)NCCC1=CCCCC1	CYP2C19 inhib 99
c1ccc2c(c1)oc1c(Nc3ccc4c(c3)OCCO4)ncnc12	none
O=C(Nc1cc(C(F)(F)F)ccc1N1CCOCC1)c1ccc(Cl)nc1	CYP2C19 inhib 76
CC1=C(C(=O)Nc2ccc(C)cc2C)C(c2ccc(C)o2)NC(=O)N1 (centres undefined)	none
CN1CCN(CCCN2c3ccccc3Sc3ccc(C(F)(F)F)cc32)CC1	none (no result: CYP2C19 inhib, CYP2C19 act, CYP2C9 act, CYP2C9 inhib)
CCOC(=O)CC(=O)CSc1ccc2nnc(-c3ccccc3)n2n1	none
Cc1ccc(N(CC(=O)NCCSCc2ccco2)S(=O)(=O)c2ccc(C)cc2)cc1	CYP2C19 inhib 70.9, CYP2C9 inhib 87.9
Cc1ccc(-c2cc(C(=O)N3CCCc4ccccc43)c3ccccc3n2)cc1	CYP2C19 inhib 71, CYP2C9 inhib 93
COC(=O)c1ccc(CNC(=O)COC(=O)C2CCC(C(C)(C)C)CC2)cc1 (centres undefined)	none (no result: CYP2C19 inhib, CYP2C19 act, CYP2C9 act, CYP2C9 inhib)
Cc1sc2nc(C3CCCCC3)nc(SCC(=O)N3CC(=O)Nc4ccccc43)c2c1C	CYP2C9 inhib 86
Clc1ccccc1-c1nc2ccccc2c2nc3ccccc3n12	none (no result: CYP2C19 inhib, CYP2C19 act, CYP2C9 act, CYP2C9 inhib)
CCn1c(SC(C)C)nnc1-c1c[nH]c2ccccc12	CYP2C19 inhib 80.8
CCOc1ccc(S(=O)(=O)N(CC(N)=O)c2ccc(C)cc2)cc1	CYP2C19 inhib 71
COc1ccc(C(=O)c2ccc(OC)c(N)c2)cc1N	CYP2C9 act 2.6
CCCCCC(=O)NC(NC(=S)Nc1ccc(S(N)(=O)=O)cc1)C(Cl)(Cl)Cl (centres undefined)	CYP2C19 inhib 60, CYP2C9 inhib 93
CCOC(=O)c1nn(-c2ccccc2)c(=O)cc1SC(C)C	none
COc1ccc(N(CC(=O)O)S(=O)(=O)c2ccc(OC)c(OC)c2)cc1	none
Oc1c(C(c2cccs2)N2CCC3(CC2)OCCO3)sc2ncnn12 (centres undefined)	CYP2C19 inhib 86.7, CYP2C9 inhib 58.2
CCOC(=O)Nc1ccc2c(c1)N(C(=O)CCN1CCN(C)CC1)c1ccccc1S2	none
Cc1cccc(C)c1NC(=O)CCCSc1nc2ccccc2s1	none (no result: CYP2C19 inhib, CYP2C19 act, CYP2C9 act, CYP2C9 inhib)
O=C(CN(CCc1ccccc1)C(=O)CNS(=O)(=O)c1ccc(F)cc1)NCc1ccco1	CYP2C19 inhib 72.8
Cc1ccc(OCCCC(=O)Nc2nccs2)cc1	CYP2C19 inhib 54, CYP2C9 inhib 55
Cc1ccc(CCNC(=O)c2ccc(CS(=O)(=O)Cc3ccccc3F)o2)cc1	CYP2C19 inhib 75, CYP2C9 inhib 98
CCOc1cccc(C2C(C(=O)c3ccc(C)o3)=C(O)C(=O)N2Cc2ccncc2)c1 (centres undefined)	none
Cc1cc(C(=O)CN2C(=O)NC3(CCCc4ccccc43)C2=O)c(C)n1Cc1ccccc1 (centres undefined)	CYP2C19 inhib 56, CYP2C9 inhib 71
CCOC(=O)c1cnc(SC2CC(=O)N(c3ccc(C)cc3)C2=O)nc1N (centres undefined)	none
